Assay outcomes as filed in PubChem.
HT1080NT lethal: kills 2HG-producing HT-1080-NT fibrosarcoma cells; Potency, µM (titrated, usually from 46.1 µM), inactives show at the top dose activity, negative = less viability, hits mostly cytotoxic; HT-1080-NT fibrosarcoma viability, CellTiter-Glo ATP luminescence, 48 h; AID 686970; 1.6% of 360,000 active;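 note: NT is the 2HG producing partner of a matched IDH1 knockdown line; potency is the fitted concentration of half-maximal effect; 0% = DMSO-treated cells and -100% = media-only wells without cells; nearly all actives have a fitted effect of over 55% in size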
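A 48-hour cytotoxicity screen used HT-1080-NT cells plated 2 hours before compound delivery. ATP-based CellTiter-Glo luminescence measured viability, normalized to DMSO and no-cell controls.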
HT1080 IDH1KD tx: toxicity to HT-1080 IDH1 knockdown cells (counter line). AID 686971. Potency, µM (titrated, usually from 46.1 µM), for the others: top-dose activity, negative = toxicity, most hits filed as cytotoxic. 2% of 360,000 active. HT-1080 IDH1 knockdown viability, ATP luminescence, 48 h;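 note: potency is the fitted concentration of half-maximal effect; 0% = DMSO wells and -100% = cell-free medium wells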
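IDH1KD HT-1080 cells, 750/well, RPMI + 5% FBS; compound pinned after 2 h settling; 48 h, 37 °C; CellTiter-Glo luminescence; % activity normalised to DMSO and no-cell wells; curves fitted, classed by r2 and efficacy.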
TDP1 cell CPT: growth inhibition of DT40 Tdp1-/-;hTDP1 cells with camptothecin (screen for TDP1 inhibitors); chicken DT40 Tdp1-/-;hTDP1 cells + 20 nM CPT, ATP luminescence, 48 h; Potency, µM (series often up to 46.2 µM), for the others: at the highest dose activity change, negative = growth inhibition, hits mostly inhibitors; 12% of 420,000 active; AID 686979; note: potency is the fitted concentration of half-maximal effect; nearly all actives have a fitted effect of over 55% in size
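Chicken DT40 Tdp1-/- cells stably complemented with human TDP1 were seeded at 400 cells/well in medium containing 20 nM camptothecin, exposed to pin-transferred compounds, and grown at 37 °C for at least 48 hr. Viability was read as ATP luminescence.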
DT40 TDP1 no CPT: qHTS for Inhibitors of human tyrosyl-DNA phosphodiesterase 1 (TDP1): qHTS in cells in absence of CPT; DT40 Tdp1-/- hTDP1 cells, no CPT, ATP luminescence, 48 h; Potency, µM (doses to about 46.2 µM), without a hit: at the top dose activity change, negative = growth inhibition, actives largely listed as inhibitors; 15% of 420,000 active; note: potency is the fitted concentration of half-maximal effect; nearly all actives have a fitted effect of over 55% in size
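No-CPT arm: Tdp1-/-;hTDP1 DT40 cells (400/well) plus compounds, incubated ≥48 hr at 37 °C. Readout CellTiter-Glo luminescence.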
IL-1B inflam inh: inflammasome signaling inhibition, IL-1 beta readout | 4.7% of 360,000 active | activity change, % at 57.5 µM | AID 743279 | THP-1 LPS/ATP IL-1B secretion, AlphaLISA, 16 h; hits give low values; in the data active = activity change below about -50%; inconclusive = mostly about -30% to -49%
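Secreted IL-1B measured by AlphaLISA bead assay after 16 h compound exposure of THP-1 cells; compounds (final up to 57.5 uM) added 1 h before LPS (250 ng/mL) and ATP (1.25 mM) stimulation; lower signal means less secretion.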
Active calls of the source: *; ? = inconclusive; / = not tested or not shown; [ ] = remark or other dose. Only some compounds are listed: those with a hit (about 19% of all), similar ones and a draw of the others. Unless noted, calls come from the whole dose curve; as a rule, active = well fitted curve in the direction sought with a large enough effect; inconclusive = small, poorly fitted or top-dose-only effect, or another doubt; inactive = no such curve, though single readings can be large; an effect the other way counts as inactive or inconclusive. Unless noted, % is set by controls: 0 for no effect and ±100 for the full control effect.

SMILES	HT1080NT lethal	HT1080 IDH1KD tx	TDP1 cell CPT	DT40 TDP1 no CPT	IL-1B inflam inh
CCCC(C(=O)NCCC(C)C)N(Cc1ccccc1)C(=O)c1snc(C(N)=O)c1N (stereo unspecified)	-18%	0%	18µM*	?	-22
CC1=NN(c2nc3ccccc3[nH]2)C(=O)/C1=C/N(C)C	21µM*	2.9µM*	4.6µM*	?	16
CCC1CN(CCNC(=O)c2cc3ccccc3oc2=O)Cc2cc(OC)ccc2O1 (stereo unspecified)	/	/	2%[9.04 µM]	-9%	/
CN1CCC2(CC1)CCN(C(=O)c1cc(C(F)(F)F)cc(C(F)(F)F)c1)CC2	/	/	1%	1%	/
CCOc1ccc(-c2nc(N)ncc2Oc2ccc(OC)cc2)c(O)c1	23µM*	?	-5%	2%	-87*
CCc1noc(-c2ccc(N(C)Cc3ccc(OC)cc3)c([N+](=O)[O-])c2)n1	/	/	6.5µM*	5.8µM*	/
CNC(=O)C1Cc2c(-c3cccc(F)c3)ccnc2O1 (stereo unspecified)	25%	26%	-11%	4%	17
NC(=O)CSc1nc2ccccc2n1Cc1ccccc1F	-7%	-15%	-25%	?	-5
CCOc1ccc(N(CC(=O)NCCSCc2ccccc2)S(=O)(=O)c2ccccc2)cc1	-2%	-12%	?	?	-26
Cc1c(N=C2SC(CC(=O)Nc3ccccc3)C(=O)N2CCN2CCOCC2)c(=O)n(-c2ccccc2)n1C (stereo unspecified)	0%	1%	7%	-16%	-4
N#C/C(=C(/O)COC(=O)CCc1ccc(S(=O)(=O)N2CCOCC2)cc1)c1nc2ccccc2[nH]1	10%	4%	16µM*	13µM*	44
O=C(CCc1ccccc1)NNC(=S)NCCc1ccccc1	-2%	-4%	?	3%	16
N#C/C(=C(/O)COC(=O)c1ccc2c(c1)OCCO2)c1nc2ccccc2[nH]1	7%	5%	-4%	-1%	-66*
CC1CN(C(=O)c2cccc(COc3ccc(Br)cc3)c2)CC(C)O1 (stereo unspecified)	-10%	-1%	21µM*	13µM*	-15
COc1cc(Cl)ccc1OC1(C)CCN(Cc2ccc(-c3ccccn3)cc2)C1 (stereo unspecified)	16µM*	?	?	15µM*	-13
CCn1c2ccccc2c2cc(NC(=O)c3cccc([N+](=O)[O-])c3)ccc21	?	?	21µM*	21µM*	-13
O=C(COc1nsnc1N1CCOCC1)Nc1ccc(Cl)cc1	0%	10%	?	15µM*	27
Cc1cc(O)c(C(C)C)cc1C1(c2cc(C(C)C)c(O)cc2C)OC(=O)c2ccccc21	8.2µM*	16µM*	15µM*	9.2µM*	-99*
O=C(NC1CCCCC1)C(c1cccnc1)N(C(=O)CCl)c1cccc(Cl)c1 (stereo unspecified)	5.2µM*	1.8µM*	2.1µM*	2.1µM*	-93*
CCc1ccccc1NC(=O)CN(C1CCCCC1)S(C)(=O)=O	0%	0%	12%	-4%	-1
FC(F)(F)c1ccccc1NC1=NCCC1	1%	17%	10%	-1%	19
Cc1ccc(C)c(NC(=O)C(c2ccccc2)N2CCOCC2)c1 (stereo unspecified)	9%	17%	4%	-4%	-14
CCOCCn1c(CN2CCN(CC)CC2)nc2c1c(=O)n(C)c(=O)n2C	0%	-1%	-23%	-1%	-18
COc1ccc(CCNC(=O)c2cc(-c3ccc(C)c(C)c3O)n[nH]2)cc1OC	-27%	?	21µM*	16µM*	?
COc1cc(C(=O)N2CCCc3ccccc32)cc(OC)c1OC	?	?	18µM*	21µM*	35
CN(C)CCCn1c2c(c(SCC(=O)Nc3cccc4ccccc34)nc1=O)CCCC2	-4%	-6%	-6%	-16%	-97*
COc1cccc(CNC(=O)c2c(OC)cc(=O)n3c2CCN(C(=O)C2CC24CCCC4)CC3)c1 (stereo unspecified)	/	/	-7%	-4%	/
CCCCOc1cccc(-c2cc(C(=O)NNC(=S)NCC)c3ccccc3n2)c1	?	?	?	?	3
